The nature of experiment [1]: CCTE_Mundy_HCI_hNP1_Pro_ResponderAvgInten: CCTE's Proliferation Assay in human neuroprogenitor cells, Mundy Lab (AID 2284224; active means hit-call score of the fitted dose curve at least 0.9, where 1 is the maximum;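 further: human neural progenitor cells hNP1 derived from WA09 embryonic stem cells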). The method in brief:
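Human neuroprogenitors (hNP1, WA09 lineage) receive test chemical after 40 to 44 hours of attachment. A four-hour BrdU pulse begins twenty hours later, followed by fixation and high content imaging; signal is referenced to DMSO controls.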

A short description of experiment [2]: BSK_BT_PBMCCytotoxicity: PBMC Cytotoxicity Assessment in the BioMAP Diversity Plus: BT Assay (AID 2284225).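 Further: PBMC viability measured by Alamar Blue dye reduction fluorescence.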 The settings on record: primary human B cells with PBMC. The method in brief:
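Viability by Alamar Blue reduction (6 h, ex/em 546/580 nm) after 90 h culture of SEB/TSST-1-activated PBMC (20 ng/mL each) given compound 1 h before activation. DMSO served as baseline for curve fitting.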

Read-out in experiment [3]: Secreted IgG (sIgG), gene 3500
In words: BSK_BT_sIgG: BioMAP Diversity Plus: BT Assay for Secreted IgG (sIgG) Biomarker Activity (AID 2284226). The settings on record: primary human B cells with PBMC. The method in brief:
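Cells (B cells with peripheral blood mononuclear cells) are dosed, cultured 24 h, then supernatant IgG is measured by ELISA. DMSO serves as negative control; curves are fitted for signal increase.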

Experiment [4] can be described thus: BSK_BT_Bcell_Proliferation: Viability Assessment in the BioMAP Diversity Plus: BT Assay for B cell Proliferation (AID 2284227). The settings on record: primary human B cells with PBMC. The method in brief: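 Using a human primary B cell–PBMC co-culture, the assay measures total protein by sulforhodamine B absorbance as a gauge of proliferation after 72 h. Analysis followed the positive fitting direction with DMSO as baseline.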

Read-out in experiment [5]: Interleukin 6 (IL6), IL6 (gene 3569)
In words: BSK_BT_xIL6: BioMAP Diversity Plus: BT Assay for Interleukin 6 (IL6) Biomarker Activity (AID 2284228). The settings on record: primary human B cells with PBMC. The method in brief:
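B cells and peripheral blood mononuclear cells (human primary co-culture) were dosed with chemical, and after 24 h IL-6 released into the medium was measured by Luminex xMAP. Responses were analysed as gain of signal over DMSO control.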

Read-out in experiment [6]: Interleukin 17A (IL17A), IL17A (gene 3605)
In words: BSK_BT_xIL17A: BioMAP Diversity Plus: BT Assay for Interleukin 17A (IL17A) Biomarker Activity (AID 2284229). Particulars: primary human B cells with PBMC. The method in brief:
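Secreted IL-17A was the measured endpoint, read by Luminex xMAP multiplex in supernatants of a human B cell/PBMC co-culture harvested 24 h after chemical dosing. Signal increase relative to DMSO defined activity.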

Read-out in experiment [7]: Tumor necrosis factor (Homo sapiens) (UniProt P01375)
In words: BSK_BT_xTNFa: BioMAP Diversity Plus: BT Assay for Tumor necrosis factor alpha (TNF-alpha) Biomarker Activity (AID 2284230). Particulars: primary human B cells with PBMC. The method in brief:
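Endpoint derived in the positive direction versus DMSO vehicle. Cells: B cells together with PBMC, exposed 24 h before TNF-alpha in the medium was read on the Luminex xMAP platform.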

Read-out in experiment [8]: Vascular cell adhesion molecule 1 (VCAM1), VCAM1 (gene 7412)
In words: BSK_MyoF_VCAM1: BioMAP Diversity Plus: MyoF Assay for Vascular cell adhesion molecule 1 (VCAM1) Biomarker Activity (AID 2284231). Particulars: primary human lung fibroblasts. The method in brief:
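ELISA read-out of VCAM-1 on human lung fibroblasts 24 h after chemical treatment, with positive-direction curve fitting relative to DMSO controls. Parallel cultures were stained with sulforhodamine B for total protein to flag overt cytotoxicity.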

Values joined by “and” are separate entries in the source; they are usually repeats but may differ in a detail not shown here. Equal entries are not always repeated. Results filed as inconclusive are left out. A structure can be active in one record and inactive in another. Active and inactive are the calls of the source. How the source made its calls, unless noted: active means hit-call score of the fitted dose curve at least 0.9, where 1 is the maximum; inactive means score below 0.9.

The AC50 is the concentration at which the activity in the assay is half-maximal.

Chain of Tumor necrosis factor (Homo sapiens) (P01375 whole entry, looked up): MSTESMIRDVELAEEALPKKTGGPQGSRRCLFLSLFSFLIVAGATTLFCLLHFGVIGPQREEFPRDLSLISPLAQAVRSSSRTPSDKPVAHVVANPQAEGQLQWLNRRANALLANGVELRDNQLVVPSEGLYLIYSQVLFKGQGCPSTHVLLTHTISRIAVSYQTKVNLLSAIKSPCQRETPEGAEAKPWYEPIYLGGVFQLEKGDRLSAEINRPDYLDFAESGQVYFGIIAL

With `O=C(O)C(F)(F)C(F)(F)C(F)(F)F`, the outcome in experiment [1], in experiment [2], in experiment [3], in experiment [4], in experiment [5] and in experiment [6] was inactive. Further, the result in experiment [7] and in experiment [8] was inactive.

Turning to `O=C(O)C(F)(F)C(F)(F)C(F)(F)C(F)(F)C(F)(F)C(F)(F)C(F)(F)C(F)(F)C(F)(F)C(F)(F)C(F)(F)C(F)(F)F`, the outcome in experiment [2], in experiment [3], in experiment [4], in experiment [5], in experiment [6] and in experiment [7] was inactive. Also, the result in experiment [8] was inactive.

With `Cc1ccc(S(=O)(=O)OCC(F)(F)C(F)(F)C(F)(F)C(F)(F)C(F)(F)C(F)F)cc1`, the outcome in experiment [2], in experiment [3], in experiment [4], in experiment [5], in experiment [6] and in experiment [7] was inactive. For the same compound, in experiment [8], the outcome was inactive. Moreover, the AC50 in experiment [3] was 41.7 µM (active).

For the compound `O=C(O)C(F)(F)C(F)(F)C(F)(F)C(F)(F)C(F)(F)C(F)(F)C(F)(F)C(F)(F)C(F)(F)C(F)F`, the half-maximal activity concentration (AC50) in experiment [2] is 22.9 µM (active); in experiment [4] it was 16.4 µM (active); in experiment [8], 21.5 µM (active) and 23.5 µM (active). Moreover, the outcome in experiment [2], in experiment [3], in experiment [4], in experiment [5], in experiment [6] and in experiment [7] was inactive.

`FC(F)(Br)C(F)(F)C(F)(F)C(F)(F)C(F)(F)C(F)(F)Br`: the outcome in experiment [2], in experiment [3], in experiment [4], in experiment [5], in experiment [6] and in experiment [7] was inactive. Also, the outcome in experiment [8] was inactive.

Turning to `FC(F)(F)C(F)(F)C(F)(F)N(C(F)(F)C(F)(F)C(F)(F)F)C(F)(F)C(F)(F)C(F)(F)F`, the result in experiment [2], in experiment [3], in experiment [4], in experiment [5], in experiment [6] and in experiment [7] was inactive. Moreover, in experiment [8], the result was inactive.

For the compound `C=C(C)C(=O)OCC(F)(F)C(F)(F)C(F)(F)C(F)(F)C(F)(F)C(F)(F)C(F)(F)F`, the outcome in experiment [2], in experiment [3], in experiment [4], in experiment [5], in experiment [6] and in experiment [7] was inactive. Further, the result in experiment [8] was inactive.

Regarding `OCC(F)(F)C(F)(F)C(F)(F)C(F)(F)C(F)(F)C(F)(F)F`, the AC50 in experiment [2] is 41 µM (active); in experiment [3], 43.9 µM (active); in experiment [4], 47.7 µM (active); in experiment [7] it was 41.2 µM (active). The result in experiment [2], in experiment [3], in experiment [4], in experiment [5], in experiment [6] and in experiment [7] was inactive. In experiment [8], the result was inactive.

`CC(C)(C)C(=O)CC(=O)C(F)(F)C(F)(F)C(F)(F)F`: the result in experiment [1], in experiment [2], in experiment [3], in experiment [4], in experiment [5] and in experiment [6] was inactive. In addition, the outcome in experiment [7] and in experiment [8] was inactive.

As for `FC(F)(F)C(F)(F)C(F)(F)C(F)(F)C(F)(F)C(F)(F)C(F)(F)C(F)(F)F`, the compound was called inactive in experiment [1], in experiment [2], in experiment [3], in experiment [4], in experiment [5] and in experiment [6]. The result in experiment [7] and in experiment [8] was inactive.

With `O=P(O)(O)OCCC(F)(F)C(F)(F)C(F)(F)C(F)(F)C(F)(F)C(F)(F)F`, the outcome in experiment [2], in experiment [3], in experiment [4], in experiment [6], in experiment [7] and in experiment [8] was inactive. Besides, the AC50 is 21.9 µM (active) and 19.9 µM (active) in experiment [5]; 20.2 µM (active) in experiment [6].

In the case of `CCc1c(Br)c(Br)c(Br)c(Br)c1Br`, the result in experiment [2], in experiment [3], in experiment [4], in experiment [5], in experiment [6] and in experiment [7] was inactive. Further, in experiment [8], the AC50 is 20 µM (active).

As to `O=C(O)C(F)(F)C(F)(F)C(F)(F)C(F)(F)F`, the outcome in experiment [2], in experiment [3], in experiment [4], in experiment [5], in experiment [6] and in experiment [7] was inactive. The result in experiment [8] was inactive.

For the compound `CCCCCCC(C)OC(=O)CCCCC(=O)OC(C)CCCCCC` (stereo unspecified), the result in experiment [2], in experiment [3], in experiment [4], in experiment [5], in experiment [6] and in experiment [7] was inactive. The result in experiment [8] was inactive.

For `O=C(O)C(F)(F)C(F)(F)OC(F)(F)F`, the outcome in experiment [1], in experiment [2], in experiment [3], in experiment [4], in experiment [5] and in experiment [6] was inactive. Besides, the result in experiment [7] and in experiment [8] was inactive.

As to `CS(C)(=O)=O`, the result in experiment [2], in experiment [3], in experiment [4], in experiment [5], in experiment [6] and in experiment [7] was inactive. In addition, in experiment [8], the result was inactive.

`C=CC(F)(F)C(F)(F)C(F)(F)C(F)(F)C(F)(F)C(F)(F)C(F)(F)C(F)(F)C=C`: the result in experiment [2], in experiment [3], in experiment [4], in experiment [5], in experiment [6] and in experiment [7] was inactive. Further, the result in experiment [8] was inactive.

Source of the values: PubChem BioAssay (EPA / NIEHS).
